Assay outcomes as filed in PubChem BioAssay.
Many of the other results were omitted from the sample, so hits are more common in it than they were.
Cycloheximide cs – Cycloheximide Counterscreen for Small Molecule Inhibitors of Shiga Toxin; cell reporter, cycloheximide protein synthesis inhibition counterscreen; max response, %; 300,000 compounds, 12% hits; in the data active means max response mostly above about 13%, no sharp cut-off; inactive means mostly below about 14%; further: read at 38.3 µM for the half of the compounds with a filed dose; 0% is about no effect
LmPK inhibitor – qHTS Assay for Inhibitors of Leishmania Mexicana Pyruvate Kinase (LmPK); Q27686; 290,000 compounds, 0.37% hits; Potency, µM (highest dose often 57.5 µM), inactives show at the highest dose activity change, negative = inhibition, actives largely listed as inhibitors; purified LmPK, Kinase-Glo ATP luminescence, 1 h; AID 1721, 2009; further: potency means the concentration at half of the fitted maximal effect; on the % scale 0 is the no-effect control and ±100 the full control effect
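qHTS format; LmPK 0.1 nM; substrates PEP 0.5 mM and ADP 0.1 mM. One-hour room-temperature incubation, then coupled luciferase luminescence; 0.5 nM enzyme wells mark activation.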
TbPYK inhibitor – qHTS of Trypanosoma Brucei Inhibitors; Potency, µM (titrated, usually from 76.8 µM), for inactives: top-dose activity, negative = inhibition, most hits filed as inhibitors; 410,000 compounds, 0.12% hits; TbPYK enzyme, Kinase-Glo Plus ATP luminescence, 45 min; pyruvate kinase (Trypanosoma brucei), Q57TT1; further: potency means the concentration at half of the fitted maximal effect; on the % scale 0 is the no-effect control and ±100 the full control effect; nearly all actives have a fitted effect of over 50% in size
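Luminescence from Kinase-Glo Plus, added after a 45-minute room-temperature reaction, served as the end-point read-out. The enzyme and substrate were preincubated with compound before ADP (130 uM final) initiated turnover. Concentration-effect curves came from normalized qHTS data.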
RE007 growth inh – qHTS Assay for Inhibitors of the HIV-1 protein Vpr. S. pombe RE007 Vpr strain, BacTiter-Glo ATP luminescence, 24 h. Potency, µM (top dose mostly 92.2 µM), without a hit: at the top dose activity change, negative = less growth, hits mostly inhibitors. 360,000 compounds, 0.21% hits; active means well fitted falling curve with a large enough effect; further: potency means the concentration at half of the fitted maximal effect; on the % scale 0 is the no-effect control and ±100 the full control effect; nearly all actives have a fitted effect of over 50% in size
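Fission yeast RE007 carrying one integrated HIV-1 vpr copy, seeded at OD 0.01 in PMG+AL medium with 23 nL pinned compound. Grown 24 h at 30 degrees; viability read by BacTiter-Glo luminescence after 5 min.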
Shiga inhibitor – A qHTS for Small Molecule Inhibitors of Shiga Toxin | AID 2315, 2010 | inhibition, % at 38.7 µM | Vero cells, Shiga toxin protein synthesis inhibition reporter | 290,000 compounds, 9.2% hits; in the data active means inhibition mostly above about 28%, no sharp cut-off; inactive means mostly below about 43%; further: 0% is about no effect
Giardia FBPA inh – qHTS Assay for Inhibitors of Fructose-1,6-bisphosphate Aldolase from Giardia Lamblia; A8B2U2; purified Giardia FBPA; Potency, µM (doses to about 59.6 µM), inactives show top-dose activity, negative = inhibition, usual class: inhibitors; 290,000 compounds, 0.71% hits; AID 2451, 2010; further: potency means the concentration at half of the fitted maximal effect; on the % scale 0 is the no-effect control and ±100 the full control effect; nearly all actives have a fitted effect of over 55% in size
Target sequence (A8B2U2 whole entry, looked up): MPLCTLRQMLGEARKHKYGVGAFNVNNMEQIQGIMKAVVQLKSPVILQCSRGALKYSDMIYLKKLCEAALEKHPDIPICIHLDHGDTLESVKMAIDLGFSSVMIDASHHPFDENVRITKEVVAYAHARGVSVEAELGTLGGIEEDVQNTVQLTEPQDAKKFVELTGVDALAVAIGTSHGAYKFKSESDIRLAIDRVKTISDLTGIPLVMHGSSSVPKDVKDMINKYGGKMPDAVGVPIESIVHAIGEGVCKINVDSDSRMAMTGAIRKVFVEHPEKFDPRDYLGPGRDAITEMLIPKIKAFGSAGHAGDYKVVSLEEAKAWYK
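Giardia FBPA (40 nM reagent) was preincubated 10 min at RT with compound (up to 57.5 uM final), then substrate plus GAPDH/TPI/NAD/arsenate coupling system with diaphorase/resazurin was added; resorufin fluorescence (525/598 nm) was read after 20 min.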
Active calls of the source: *; ? = inconclusive; . = not tested or not shown; [ ] = another dose, or the depositor's remark. Unless noted, the call rests on the fitted dose curve; in most records, active means well fitted curve in the direction sought with a large enough effect; inconclusive means small, poorly fitted or top-dose-only effect, or another doubt; inactive means no such curve, though single readings can be large; an effect the other way counts as inactive or inconclusive.

SMILES	Cycloheximide cs	LmPK inhibitor	TbPYK inhibitor	RE007 growth inh	Shiga inhibitor	Giardia FBPA inh
CCN(CC)Cc1cc(C(=O)O)c(C)o1	13*	3%	9%	10%	53*	2%
C=CCNC(=O)N1CCCC(C(=O)c2cccc(Cl)c2)C1 (centres undefined)	2	6%	-3%	-1%	-1	9%
O=C(N/N=C/c1ccc(OCC(=O)N2CCCC2)cc1)C(=O)NC1CC1	-2	-1%	3%	5%	-5	.
CN(C)c1ccc(N=Nc2ccccc2C(=O)OCC(=O)NC2CCCC2)cc1	24*	-8%	-20%	-10%	26*	0%
CCOC(=O)c1ccc(NC(=O)Nc2cc(C)on2)cc1	32*	-6%	-5%	0%	39*	-2%
COc1ccc2nc(NC(=O)c3ccccc3F)sc2c1	27*	-3%	-13%	-5%	56*	4%
COc1ccc(C(NC(=O)/C=C\c2ccco2)c2ccc(OC)c(OC)c2)cc1 (centres undefined)	25*	2%	?	-3%	105*	6%
O=C(c1ccc(Cl)cc1)c1cnc(-c2ccc(Cl)cc2)s1	1	0%	1%	13%	-6	5%
COc1ccc(C(=O)N2N=C(c3cccc(NS(C)(=O)=O)c3)CC2c2cccs2)cc1 (centres undefined)	10	-2%	3%	17%	14	-4%
O=C(NCc1ccccc1)c1nc(S(=O)(=O)Cc2ccc(F)cc2)ncc1Cl	.	.	1%	.	.	.
COc1cccc(/C=C2\CCc3ccccc3C2=O)c1	44*	16µM*	?	.	60*	0%
O=C(Nc1ccccc1Cl)OC1CCCCC1	22	-1%	-2%	44%	100*	9%
CC(C)CNC(C(=O)Nc1ccc([N+](=O)[O-])cc1Br)c1ccccc1 (centres undefined)	3	0%	4%	-6%	18	?
CCOc1ccc(C2C(C(=O)c3cccs3)=C(O)C(=O)N2CCN2CCOCC2)cc1 (centres undefined)	28*	2%	1%	1%	25*	-1%
COc1cc(NC(=O)C2CC(c3c(F)cccc3Cl)=NO2)c(OC)cc1Cl (centres undefined)	-3	1%	-9%	-4%	.	1%
Cc1ccc2nc(-c3ccc(NC(=O)Cc4cccs4)cc3)[nH]c2c1	30*	-6%	-4%	2%	75	4%
CN1C(=O)c2ccc(N(C)C)cc2C1=O	7	2%	-9%	-4%	26	0%
Cc1nc(/C=C/c2ccccc2)[nH]c(=O)c1-c1ccccc1	33*	1%	0%	-2%	94*	2%
COc1cccc(-c2nn(C)c3sc(C(=O)NCc4ccc(C)o4)cc23)c1	23*	-2%	-1%	-13%	28	-13%
CCCC[C@H](NC(=O)[C@H](CO)NC(=O)[C@H](Cc1ccc(O)cc1)NC(=O)[C@H](CO)NC(C)=O)C(=O)N[C@@H](CCC(=O)O)C(=O)N[C@@H](Cc1cnc[nH]1)C(=O)N[C@H](Cc1ccccc1)C(=O)N[C@@H](CCCNC(=N)N)C(=O)N[C@@H](Cc1c[nH]c2ccccc12)C(=O)NCC(=O)N[C@@H](CCCCN)C(=O)N1CCC[C@H]1C(=O)N[C@H](C(N)=O)C(C)C	-7	.	.	.	-9	1%
COc1ccc(NC(=O)COC(=O)CNS(=O)(=O)c2ccccc2)cc1OC	1	8%	-1%	-13%	1	0%
CCn1cc(/C=N/NC(=O)c2ccc3c(c2)OCO3)cn1	35*	-3%	5%	1%	24	7%
Cc1cc(NC(=O)c2cc3cccc([N+](=O)[O-])c3[nH]2)ccc1F	56*	0%	0%	-1%	86*	-17%
O=[N+]([O-])c1cccc(-c2nnc(SCc3cccnc3)o2)c1	13*	-1%	-5%	-3%	35	-1%
COc1cccc(CNC(=O)c2ccc(CS(=O)Cc3ccc(Cl)cc3)o2)c1 (centres undefined)	.	.	-6%	.	.	.
SMILES	Cycloheximide cs	LmPK inhibitor	TbPYK inhibitor	RE007 growth inh	Shiga inhibitor	Giardia FBPA inh
Cc1ccc(/C=N/Nc2cccc(C(=O)O)c2)s1	86*	-6%	-16%	-22%	126*	12%
Cc1cccc(Nc2nn3c(=O)c4ccccc4nc3s2)c1	14	4%	4%	-2%	55*	0%
c1cncc(Nc2nc(-c3cccnc3)cs2)c1	12	3%	3%	20%	21	5%
CC1CCCCN1S(=O)(=O)c1cc2c3c(c1)CC(=O)N3CCC2 (centres undefined)	.	.	-9%	.	.	.
COc1ccc(OC)c(NC(=O)CN(C)S(=O)(=O)c2ccc(C(=O)N3CCOCC3)s2)c1	.	.	1%	.	.	.
Cc1oncc1C(=O)N1CCCC(CO)(Cc2ccc(F)cc2F)C1 (centres undefined)	17*	5%	-2%	-4%	38	8%
CC(C)(C)C1c2[nH]c3ccccc3c2CCN1Cc1cccc(OCCO)c1 (centres undefined)	11*	-7%	-3%	11%	37	0%
COC(=O)C(N)CCCCN (centres undefined)	.	.	0%	6%	.	.
CC(C)c1ccc(NC(=O)Cn2cc(S(=O)(=O)Cc3cccc(Cl)c3)c3ccccc32)cc1	.	.	-3%[15.4 µM]	.	.	.
N#C/C(=N\Nc1ccc(S(=O)(=O)N2CCOCC2)cc1)C(N)=S	-1	-5%	-21%	35%	1	?
Cc1cc(Br)ccc1OCC(=O)N1CCCCCC1	25*	0%	0%	-21%	27	6%
O=C(CC1SC(=O)NC1=O)Oc1ccc(/C=N/NC(=O)c2ccccc2O)cc1 (centres undefined)	23*	-8%	-10%	21%	36*	2%
CC(=O)OCC1OC(Oc2cc(OC(C)=O)c3c(=O)cc(-c4ccc(OC(C)=O)c(OC(C)=O)c4)oc3c2)C(OC(C)=O)C(OC(C)=O)C1OC(C)=O (centres undefined)	.	.	.	.	.	-6%
CCc1ccc(/C(C)=N\Nc2ccc([N+](=O)[O-])cc2)cc1	19*	0%	-5%	22%	37	-6%
O=C(NC(Cc1ccccc1)C(=O)O)/C(=C/c1ccccc1)NC(=O)c1cccc(Br)c1 (centres undefined)	-3	7%	3%	-2%	-12	27%
COc1cc(CCC(C)=O)ccc1OC(=O)c1c(F)cccc1Cl	39*	4%	2%	-12%	88*	-1%
COc1ccc(-c2nnc(SCCOc3ccccc3C)o2)cc1OC	.	.	-2%	.	.	.
CC(C)OCCCn1c(SCc2ccccc2Cl)nc2c(sc3ccccc32)c1=O	.	.	-2%	.	.	.
CCOc1ccccc1Nc1ncnc2c1cnn2-c1ccccc1	9	5%	0%	15%	-3	0%
COc1ccccc1OCCSc1nc2ccccc2c(=O)[nH]1	14*	-11%	-4%	2%	48*	-1%
Cc1ccsc1CN(C(=O)COc1ccc(Br)cc1)C1CCS(=O)(=O)C1 (centres undefined)	.	.	-6%	.	.	.
